Screening data deposited in PubChem by National Center for Advancing Translational Sciences (NCATS).
Rab9 prom act: Rab9 promoter activation; Huh7 Rab9 promoter-luciferase reporter, luminescence, 24 h; Potency, µM (series often up to 9.22 µM), for the others: at the top dose activation, negative = inhibition, actives largely listed as activators; 320,000 tested, 2.8% active; AID 485297; also: % of control where 0% means no effect; nearly all actives have a fitted effect of over 60% in size
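Steps: seed 1500 Huh7 Rab9-luc cells per well, rest 2 h at 37 °C; add compound in DMSO; incubate 24 h; add luciferase reagent, 10 min ambient; read luminescence.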
NPC1 promoter act: activators of NPC1 promoter | Potency, µM (titrated, usually from 9.22 µM), for inactives: top-dose activation, hits mostly activators | 320,000 tested, 2.4% active | Huh7 NPC1 promoter luciferase reporter, 24 h | AID 485313; also: % of control where 0% means no effect; nearly all actives have a fitted effect of over 60% in size
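Quantitative HTS used a cell-based reporter: Huh7 cells stably bearing the NPC1 promoter upstream of luciferase were treated with compounds for 24 h, and promoter activation was read as luminescence.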
ELG1 genotoxic: genotoxicity induction in ELG1-luciferase HEK293T cells; HEK293T ELG1-luciferase reporter, luminescence, 16 h; Potency, µM (doses to about 46 µM), for the others: top-dose activity change, positive = activation, most hits filed as activators; 330,000 tested, 1.3% active; AID 504466; also: % of control where 0% means no effect; nearly all actives have a fitted effect of over 60% in size
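Luminescence read-out: rising ELG1-luciferase signal, reflecting elevated ELG1 protein under genetic stress, flags genotoxic compounds. Cells were treated for 16 hr at 37 °C before ONE-Glo detection.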
Luc counter: Kinase-Glo luciferase inhibition (counter-screen); Q27757; Kinase-Glo luciferase, ATP luminescence, 8 min; Potency, µM (doses to about 38.3 µM), without a hit: top-dose activity change, negative = inhibition, most hits filed as inhibitors; 200,000 tested, 0.28% active; AID 1379; also: % is scaled to controls: 0 for no effect and ±100 for the full control effect; nearly all actives have a fitted effect of over 60% in size
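Light output from Kinase-Glo luciferase with luciferin and 10 uM ATP in 50 mM imidazole pH 7.2, KCl, MgCl2, Tween 20, BSA; compound pin-delivered, 8-min ambient incubation, then luminescence read.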
FLuc modulator: counter-screen for miR-21 project: firefly luciferase inhibitors or activators; P08659; purified FLuc, Km substrates, luminescence inhibition; Potency, µM (titrated, usually from 57.5 µM), inactives show at the top dose activity change, negative = inhibition, usual class: inhibitors; 360,000 tested, 6.9% active;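 also: plate controls were vehicle for no effect and reference inhibitor for full effect; nearly all actives have a fitted effect of over 55% in size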
Target sequence (P08659 whole entry, looked up): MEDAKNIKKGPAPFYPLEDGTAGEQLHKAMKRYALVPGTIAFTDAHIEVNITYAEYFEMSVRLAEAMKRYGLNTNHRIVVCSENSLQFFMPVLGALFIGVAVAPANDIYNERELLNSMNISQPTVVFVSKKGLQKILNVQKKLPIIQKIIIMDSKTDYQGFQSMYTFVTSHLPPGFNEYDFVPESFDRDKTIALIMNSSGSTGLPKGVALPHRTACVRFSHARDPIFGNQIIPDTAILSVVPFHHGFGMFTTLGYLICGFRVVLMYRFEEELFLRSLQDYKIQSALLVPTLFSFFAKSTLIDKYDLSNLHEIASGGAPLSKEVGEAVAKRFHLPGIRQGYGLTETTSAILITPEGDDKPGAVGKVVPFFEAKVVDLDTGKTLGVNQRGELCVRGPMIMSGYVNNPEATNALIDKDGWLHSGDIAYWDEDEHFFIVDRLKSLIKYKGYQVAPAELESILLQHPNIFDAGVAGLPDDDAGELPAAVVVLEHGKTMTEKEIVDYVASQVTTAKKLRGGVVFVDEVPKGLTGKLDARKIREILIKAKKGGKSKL
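Purified P. pyralis luciferase, 10 nM final, with Km-level 10 uM D-luciferin and 10 uM ATP in 50 mM Tris acetate pH 7.5, 10 mM Mg acetate, 0.01% Tween-20, 0.05% BSA; 6-point qHTS titration about 60 µM downward; luminescence read.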
SMN2 splice up: SMN2 splice variant enhancement; Potency, µM (highest dose often 46.1 µM), without a hit: top-dose activity change, positive = activation, usual class: activators; 210,000 tested, 2.8% active; HEK293 SMN2-luciferase splicing reporter, luminescence, 30-36 h; AID 1458; also: % of control where 0% means no effect; nearly all actives have a fitted effect of over 55% in size
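qHTS luciferase splicing reporter: luminescence rises when SMN2 exon 7 is included in transfected HEK293 cells. Compound exposure lasted 30-36 h at 37C, with 4.5 mM final sodium butyrate as control, followed by a ONE-Glo read.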
* marks the source's active call; other numbers are inactive results; ? = inconclusive; nt = not tested or not shown; [ ] = dose if it differs, or a comment. Shown are actives, neighbours in structure and some others; about 7.5% of the full set was active somewhere. Calls follow the shape of the dose curve; as a rule, active = well fitted curve in the direction sought with a large enough effect; inconclusive = small, poorly fitted or top-dose-only effect, or another doubt; inactive = no such curve, though single readings can be large; an effect the other way counts as inactive or inconclusive. Potency is read from the fitted curve at half-maximal effect.

SMILES	Rab9 prom act	NPC1 promoter act	ELG1 genotoxic	Luc counter	FLuc modulator	SMN2 splice up
Cc1ccc(-c2nc(Nc3ccc(O)cc3)c3ccccc3n2)cc1	16%	15%	9%	nt	24µM*	nt
COc1ccccc1NC(=O)c1ccccc1NS(C)(=O)=O	-6%[1.84 µM]	-1%	-6%	-1%	1%	-6%
CCn1c(-c2cccnc2Cl)nc2cc(Cl)c(Cl)cc21	10%	-10%	-1%	6%	?	-15%
Cc1ccccc1CNC(=O)CCC(=O)N1CCSc2ccccc21	nt	nt	nt	nt	-12%	nt
COc1cc(C(=O)NCc2ccc(OCCN(C)C)cc2)cc(OC)c1OC	-1%	-4%	23µM*	-4%	4%	?
Cc1ccc(NC(=O)c2ccc(C(=O)c3ccccc3)cc2)nc1	28%	30%	?	nt	19µM*	nt
COc1cccc(CNS(=O)(=O)c2ccc(N3CCCCS3(=O)=O)cc2)c1	nt	nt	nt	nt	2%	nt
CCc1ccc(C2=NN(C(C)=O)C(c3ccco3)C2)cc1 (stereo not given)	1.8µM*	3.5µM*	16µM*	?	8.5µM*	13µM*
CCC1CN(C(=O)N2CCC(C(=O)NCc3ccccc3F)CC2)c2ccccc2O1 (stereo not given)	nt	nt	nt	nt	0%	nt
COc1cccc(NC(=O)CSc2nnc3[nH]c(=O)cc(-c4ccccc4)n23)c1	nt	nt	nt	nt	1.2µM*	nt
O=C(N/N=C/c1cccnc1)c1ccccc1Br	-2%	3%	2%	nt	-10%	nt
CCOc1cc(/C=N\NC(=O)Cc2ccccc2)ccc1OCC(=O)Nc1ccc(C)c(C)c1	-10%	-6%	12%	-3%	2%	6%
CN(C)c1ccc(C(CNC(=O)c2ccccc2F)N2CCc3ccccc32)cc1 (stereo not given)	nt	nt	nt	nt	4%	nt
O=C(O)c1cccc(NC(=O)c2ccccc2NC(=O)c2ccccc2F)c1	13%	-2%	0%	nt	11µM*	nt
NC(=O)c1cccnc1Nc1cccc([N+](=O)[O-])c1	1.8µM*	4µM*	?	1%	15µM*	nt
Brc1csc(/C=N/Nc2nc3ccccc3s2)c1	3.2µM*	5µM*	?	-4%	1.2µM*	2.8µM*
COc1cc(NC(=O)CC(c2ccc(C)cc2)N2Cc3ccccc3C2=O)cc(OC)c1 (stereo not given)	nt	nt	nt	nt	4%	nt
O=C(CSc1nnc(-c2ccc(O)cc2)o1)Nc1ccccc1Br	3.2µM*	2.8µM*	10µM*	nt	nt	nt
Cc1ccc(CNC(=O)C(=O)NCC(c2cccs2)S(=O)(=O)c2cccs2)cc1 (stereo not given)	nt	nt	nt	nt	-9%	nt
CCCCN1C(=O)/C(=C/C=C2/CC(C)(C)CN2C)SC1=S	?	28%	?	0%	9.5µM*	16%
COc1ccc(C(=O)Nc2ccccn2)cc1	-4%	-2%	-2%	0%	2%	2%
Cc1c(NC(=O)c2cc(-n3cnnc3)ccc2Cl)cccc1-c1nc2ccccc2s1	3.5µM*	?	10%	-22%	0.6µM*	5.6µM*
O=C(NCCc1ccccc1)c1ccc2c(c1)CCN2S(=O)(=O)c1ccccc1	nt	nt	nt	nt	3%	1%
Cc1ccc(-c2c(C)n3c4c(=O)n(C)c(=O)n(C)c4nc3n2CCCO)cc1	nt	nt	nt	nt	0%	-51%
CC(=O)Nc1nnc(COc2ccc(Cl)cc2)s1	3.5µM*	3.2µM*	15µM*	4%	15µM*	11µM*
O=[N+]([O-])c1ccc(Nc2ccccc2)nc1	2%	-1%	5%	4%	-3%	3%
O=C(Nc1ccccc1)c1cccc(N2CCCC2=O)c1	?	?	10µM*	-4%	?	?
O=C(Nc1nc2ccc(Cl)cc2s1)c1ccc(Br)o1	1.1µM*	3.5µM*	?	-5%	2.4µM*	11µM*
CCOC(=O)c1c(NC(C)=O)c2c3c(sc2n1Cc1cccc(Cl)c1)CCCC3	nt	nt	nt	nt	-2%	7%
